{"source": "the supplement of paper PMC3334620", "note": "The full ranking holds about 33,000 sequences; the median of “E-score (-0.5 to 0.5)” is about -0.01, and the highest 2% start at about 0.26. For the sample, the highest values were picked, then their nearest neighbours and some sequences at random.", "data": [{"biological_target": "Ste12 (UniProt P13574)", "sequence (P13574 whole entry, the tested form may be a part)": "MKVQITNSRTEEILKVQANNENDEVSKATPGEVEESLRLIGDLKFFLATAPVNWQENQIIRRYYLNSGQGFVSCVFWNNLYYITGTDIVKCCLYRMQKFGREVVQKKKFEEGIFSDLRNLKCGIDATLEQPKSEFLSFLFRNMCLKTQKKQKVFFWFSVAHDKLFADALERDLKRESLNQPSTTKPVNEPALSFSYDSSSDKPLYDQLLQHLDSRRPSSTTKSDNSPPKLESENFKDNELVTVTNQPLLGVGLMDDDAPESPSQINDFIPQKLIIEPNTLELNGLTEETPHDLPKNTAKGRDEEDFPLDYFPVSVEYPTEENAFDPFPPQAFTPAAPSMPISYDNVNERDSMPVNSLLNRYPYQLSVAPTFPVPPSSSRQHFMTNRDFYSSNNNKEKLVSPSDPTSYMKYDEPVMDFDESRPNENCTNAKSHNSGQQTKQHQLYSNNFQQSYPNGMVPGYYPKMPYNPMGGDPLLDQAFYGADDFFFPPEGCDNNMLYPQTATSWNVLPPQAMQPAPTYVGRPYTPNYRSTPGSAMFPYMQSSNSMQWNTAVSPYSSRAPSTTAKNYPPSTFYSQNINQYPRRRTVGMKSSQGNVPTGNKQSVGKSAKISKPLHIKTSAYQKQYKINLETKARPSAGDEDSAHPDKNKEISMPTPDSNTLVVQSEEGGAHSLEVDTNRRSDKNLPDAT", "assay": "PBM E-score (8-mer binding enrichment) (E-score (-0.5 to 0.5)); higher = stronger / more preferred TF binding", "settings": "protein concentration: 200 nM; construct: GST-DNA-binding domain", "summary_of_the_method": "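Universal all-10-mer Agilent arrays, double-stranded by primer extension on fresh or once-stripped slides, were probed with about 100-200 nM GST-tagged yeast transcription factors made by PURExpress. Fluorescent anti-GST detected bound protein, and masliner normalised the scans. E-scores from the Universal PBM Analysis Suite were given to each ungapped eight-base word pooled with its reverse complement.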", "values": [{"sequence": "AAGCAGCC", "PBM E-score": -0.078}, {"sequence": "ACCCTCCC", "PBM E-score": 0.378}, {"sequence": "CTTAAAAA", "PBM E-score": 0.22}, {"sequence": "CATTGACG", "PBM E-score": 0.0435}, {"sequence": "ACAGTGCC", "PBM E-score": -0.0356}, {"sequence": "ACCGCACC", "PBM E-score": 0.0603}, {"sequence": "TGAAAACA", "PBM E-score": 0.162}, {"sequence": "GGTCACAA", "PBM E-score": -0.022}, {"sequence": "ACAAAACG", "PBM E-score": 0.35}, {"sequence": "CATTTCAC", "PBM E-score": 0.099}, {"sequence": "AGCTTGAG", "PBM E-score": -0.164}, {"sequence": "CCTGAAAA", "PBM E-score": 0.0508}, {"sequence": "ACTTCCCT", "PBM E-score": -0.0919}, {"sequence": "AAACATAG", "PBM E-score": 0.205}, {"sequence": "AATATGAC", "PBM E-score": 0.0945}, {"sequence": "GTCTCTCA", "PBM E-score": -0.184}, {"sequence": "CTCGCGAC", "PBM E-score": 0.0527}, {"sequence": "GCCTAAAA", "PBM E-score": -0.0428}, {"sequence": "CAGCAGCC", "PBM E-score": -0.0193}, {"sequence": "TAAACGTA", "PBM E-score": -0.115}, {"sequence": "CGTTTAGC", "PBM E-score": -0.0383}, {"sequence": "CGAATCCG", "PBM E-score": 0.0624}, {"sequence": "CATTTTTA", "PBM E-score": 0.0631}, {"sequence": "CTATTAAC", "PBM E-score": -0.0267}, {"sequence": "TCGTAAAA", "PBM E-score": 0.279}, {"sequence": "ACCTGCCA", "PBM E-score": -0.121}, {"sequence": "CAACAGAC", "PBM E-score": -0.018}, {"sequence": "GTCCGAAA", "PBM E-score": 0.211}, {"sequence": "AATACGCA", "PBM E-score": 0.0688}, {"sequence": "CATGTTTC", "PBM E-score": 0.4}, {"sequence": "ATTTGTAA", "PBM E-score": 0.288}, {"sequence": "GCAATAAC", "PBM E-score": 0.0195}, {"sequence": "AACTTTGC", "PBM E-score": -0.0155}, {"sequence": "AAAAACAT", "PBM E-score": 0.241}, {"sequence": "ACATACAT", "PBM E-score": 0.263}, {"sequence": "ACATTTTG", "PBM E-score": 0.0789}, {"sequence": "CTGGTCGC", "PBM E-score": 0.0843}, {"sequence": "CGTGTTTC", "PBM E-score": 0.36}, {"sequence": "ACATGAAC", "PBM E-score": 0.0476}, {"sequence": "AATGTTTG", "PBM E-score": 0.0124}, {"sequence": "CAAAACGA", "PBM E-score": 0.272}, {"sequence": "CCCGTCAC", "PBM E-score": 0.0322}, {"sequence": "AGGCGAGA", "PBM E-score": -0.195}, {"sequence": "CACTTAAA", "PBM E-score": 0.287}, {"sequence": "AATGGAGC", "PBM E-score": -0.0645}, {"sequence": "CTGTGTCA", "PBM E-score": 0.0491}, {"sequence": "ACATCGAA", "PBM E-score": 0.0463}, {"sequence": "GAAACGGA", "PBM E-score": 0.343}, {"sequence": "ACAGCCAG", "PBM E-score": -0.178}, {"sequence": "AGGCGGGA", "PBM E-score": 0.0721}, {"sequence": "AGTTTCTC", "PBM E-score": -0.0852}, {"sequence": "TGTTTTAA", "PBM E-score": 0.364}, {"sequence": "CGGGGGAA", "PBM E-score": 0.0885}, {"sequence": "AACTTTAG", "PBM E-score": 0.0874}, {"sequence": "GCAAGGGA", "PBM E-score": -0.0936}, {"sequence": "AATCAGAA", "PBM E-score": 0.27}, {"sequence": "GGGATAAC", "PBM E-score": -0.0162}, {"sequence": "CACTGCAC", "PBM E-score": -0.14}, {"sequence": "CCCCCCCG", "PBM E-score": -0.257}, {"sequence": "CTTGTTTA", "PBM E-score": 0.0423}, {"sequence": "TAGTAAAA", "PBM E-score": 0.211}, {"sequence": "ATGGAAAA", "PBM E-score": 0.186}, {"sequence": "CGTCACAA", "PBM E-score": 0.108}, {"sequence": "CGTTTTGC", "PBM E-score": 0.197}, {"sequence": "AAAAAGCG", "PBM E-score": 0.317}, {"sequence": "GGAAACAA", "PBM E-score": 0.13}, {"sequence": "CGCCGCAG", "PBM E-score": 0.0202}, {"sequence": "CATGGAAA", "PBM E-score": 0.098}, {"sequence": "ACCAACCT", "PBM E-score": 0.0089}, {"sequence": "CGAACGCG", "PBM E-score": 0.0317}, {"sequence": "ACTACCTA", "PBM E-score": -0.242}, {"sequence": "AGCTGCGC", "PBM E-score": -0.177}, {"sequence": "ATGGGGTA", "PBM E-score": -0.0735}, {"sequence": "GGTGCGAA", "PBM E-score": 0.2}, {"sequence": "CTGAAACC", "PBM E-score": 0.47}, {"sequence": "ACTTGAAA", "PBM E-score": 0.314}, {"sequence": "AACGTTTC", "PBM E-score": 0.328}, {"sequence": "GCTATGAC", "PBM E-score": 0.0507}, {"sequence": "AAACGGAT", "PBM E-score": 0.265}, {"sequence": "ACACAAAA", "PBM E-score": 0.26}, {"sequence": "ATAATTAA", "PBM E-score": 0.276}, {"sequence": "AATGTAAA", "PBM E-score": 0.269}, {"sequence": "CGAGCCAG", "PBM E-score": -0.0693}, {"sequence": "CTCCCCTC", "PBM E-score": 0.28}, {"sequence": "AACCCTGA", "PBM E-score": 0.305}, {"sequence": "ATAAATGA", "PBM E-score": 0.189}, {"sequence": "AAAGTCAA", "PBM E-score": 0.189}, {"sequence": "CAAAAAAG", "PBM E-score": 0.159}, {"sequence": "AGCTCAGC", "PBM E-score": -0.398}, {"sequence": "ATGTATCA", "PBM E-score": 0.344}, {"sequence": "GGGGAAAA", "PBM E-score": 0.112}, {"sequence": "CTTATGAA", "PBM E-score": 0.204}, {"sequence": "ACATTTAA", "PBM E-score": 0.32}, {"sequence": "AGCCAGAC", "PBM E-score": -0.132}, {"sequence": "TACCTGGA", "PBM E-score": -0.0387}, {"sequence": "ACGTTTCC", "PBM E-score": -0.0394}, {"sequence": "ACTATTGG", "PBM E-score": -0.0275}, {"sequence": "ACCAATTA", "PBM E-score": 0.199}, {"sequence": "AAGTTTCG", "PBM E-score": 0.175}, {"sequence": "GCCAAAGA", "PBM E-score": -0.0779}, {"sequence": "GAAACGTA", "PBM E-score": 0.325}, {"sequence": "ATTATTAC", "PBM E-score": 0.269}, {"sequence": "CCATACCC", "PBM E-score": 0.128}, {"sequence": "CCAGCAGG", "PBM E-score": -0.107}, {"sequence": "GCTTACTA", "PBM E-score": 0.00559}, {"sequence": "GATTTATA", "PBM E-score": 0.182}, {"sequence": "ATTCGCGA", "PBM E-score": 0.0844}, {"sequence": "ACCATAAT", "PBM E-score": 0.114}, {"sequence": "GGATAAAC", "PBM E-score": 0.135}, {"sequence": "TTAAACAA", "PBM E-score": 0.123}, {"sequence": "CCAATCGA", "PBM E-score": 0.067}, {"sequence": "AGGGCGTG", "PBM E-score": -0.116}, {"sequence": "CCGCAGCG", "PBM E-score": -0.033}, {"sequence": "TTGATAAA", "PBM E-score": 0.277}, {"sequence": "ATTGTGTA", "PBM E-score": 0.274}, {"sequence": "CGCTCTGA", "PBM E-score": 0.0576}, {"sequence": "CCCACCCA", "PBM E-score": 0.269}, {"sequence": "ACCCGCGG", "PBM E-score": 0.176}, {"sequence": "ACTGTTTG", "PBM E-score": 0.188}, {"sequence": "CCTGCAGG", "PBM E-score": -0.16}, {"sequence": "AATAGCAA", "PBM E-score": 0.00204}, {"sequence": "GCTTGATA", "PBM E-score": 0.083}, {"sequence": "CGTTTCTA", "PBM E-score": 0.166}, {"sequence": "CACGGCAC", "PBM E-score": -0.113}, {"sequence": "GAATTGAA", "PBM E-score": 0.278}, {"sequence": "CTATCGCA", "PBM E-score": -0.0857}, {"sequence": "CCCCCGCC", "PBM E-score": -0.0801}, {"sequence": "ATGGAAAC", "PBM E-score": 0.263}, {"sequence": "AGGTTTAG", "PBM E-score": 0.0936}, {"sequence": "ACATACAG", "PBM E-score": 0.0443}, {"sequence": "ATGCGATG", "PBM E-score": 0.00552}, {"sequence": "GTATGAAA", "PBM E-score": 0.338}, {"sequence": "GGTCCTGA", "PBM E-score": -0.163}, {"sequence": "ATACATAC", "PBM E-score": 0.134}, {"sequence": "ACGATTGA", "PBM E-score": 0.158}, {"sequence": "GCATATCA", "PBM E-score": 0.0522}, {"sequence": "ACCCAAAC", "PBM E-score": 0.285}, {"sequence": "ATAAACTA", "PBM E-score": 0.211}, {"sequence": "ATAGCAAA", "PBM E-score": 0.0867}, {"sequence": "CGCCCCTC", "PBM E-score": 0.351}, {"sequence": "CCGATTTA", "PBM E-score": 0.199}, {"sequence": "CGGAAAAC", "PBM E-score": 0.0342}, {"sequence": "AGATTTAA", "PBM E-score": 0.0444}, {"sequence": "AAACTTTA", "PBM E-score": 0.294}, {"sequence": "ACTAGAAA", "PBM E-score": 0.244}, {"sequence": "CCAAAAAC", "PBM E-score": 0.216}, {"sequence": "AAGTTGAA", "PBM E-score": 0.134}, {"sequence": "CACCGCAC", "PBM E-score": -0.00376}, {"sequence": "CAAAAATG", "PBM E-score": 0.182}, {"sequence": "AGGTTTCC", "PBM E-score": -0.0692}, {"sequence": "CGAATTAG", "PBM E-score": 0.095}, {"sequence": "CATTTAAA", "PBM E-score": 0.277}, {"sequence": "TCAAAACA", "PBM E-score": 0.209}, {"sequence": "CTTGAAAA", "PBM E-score": 0.157}, {"sequence": "ACTCTGAA", "PBM E-score": 0.177}, {"sequence": "CTTGACCC", "PBM E-score": -0.129}, {"sequence": "ATTAATGG", "PBM E-score": 0.219}, {"sequence": "TAAAATAA", "PBM E-score": 0.269}, {"sequence": "CTTATTAC", "PBM E-score": 0.0999}, {"sequence": "AAATTTGA", "PBM E-score": 0.123}, {"sequence": "AATTAGGC", "PBM E-score": 0.179}, {"sequence": "ACGCTTGG", "PBM E-score": -0.293}, {"sequence": "GGTTACAC", "PBM E-score": -0.0834}, {"sequence": "ACTTAAAA", "PBM E-score": 0.183}, {"sequence": "GAAAACAA", "PBM E-score": 0.197}, {"sequence": "CTACCGAA", "PBM E-score": -0.131}, {"sequence": "AACAGCCA", "PBM E-score": -0.019}, {"sequence": "GTTTAAAC", "PBM E-score": 0.214}, {"sequence": "GCAATCCC", "PBM E-score": 0.0206}, {"sequence": "AAACATGG", "PBM E-score": 0.206}, {"sequence": "TCTTTGAA", "PBM E-score": 0.161}, {"sequence": "ACCCCACT", "PBM E-score": 0.0311}, {"sequence": "AAGAGTTG", "PBM E-score": -0.149}, {"sequence": "AAGAAAAG", "PBM E-score": 0.302}, {"sequence": "AATTAATA", "PBM E-score": 0.359}, {"sequence": "CCCCTCCC", "PBM E-score": 0.365}, {"sequence": "TTCACCAA", "PBM E-score": 0.0895}]}]}
